Bioassay records (PubChem BioAssay)
In the library only some 5.7% were active in any assay of this set; here they are far more common.
DAX1 inh-1: inhibitors of DAX1 repression of SF-1 activated StAR promoter; HEK293T StAR-luciferase reporter, SF-1/DAX-1 repression relief; inhibition, % at 6.8 µM; actives 1.1% (n = 370,000); AID 652010;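 active = inhibition above the mean over all tested compounds plus 3 SD, cut at about 3.6% in these data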;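 note: 0% = DAX-1 cells with DMSO and 100% = cells lacking DAX-1 with DMSO; higher inhibition means more luminescence from relief of DAX-1 repression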
hgDAF12 agonist: activates the H. glycines DAF-12 receptor ligand-binding domain. HEK293 GAL4-hgDAF12 UAS-luciferase reporter, agonist luminescence; normalized to butyrate control. activation, % at 6.8 µM. actives 1.8% (n = 370,000);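 active = activation above a cutoff set at the mean of all screened compounds plus 3 SD, cut at about 10% in these data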;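 note: 0% = DMSO wells and 100% = sodium butyrate wells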
AHR act: activates the human aryl hydrocarbon receptor; actives 2.5% (n = 320,000); AHR-responsive luciferase reporter cells, luminescence; activation, % at 5 µM; P35869; in the data active = activation above about 47%;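 note: 0% = vehicle wells and 100% = reference agonist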
hcDAF12 agonist: activators of H. contortus DAF-12 nuclear receptor. HEK293 hcDAF-12 lit1-tk-luc reporter, luminescence; 0% DMSO, 100% Δ7-dafachronic acid. actives 1.4% (n = 370,000). activation, % at 6.8 µM;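 active = activation above the mean of all tested compounds plus 3 SD, cut at about 5.5% in these data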;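 note: 100% = response to 3 µM Δ7-dafachronic acid high control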
ssDAF-12 act: activators of S. stercoralis DAF-12 nuclear receptor | actives 1% (n = 370,000) | AID 652126 | activation, % at 6.8 µM | HEK293 ssDAF-12/GRIP1 lit1-tk-luc reporter, luminescence; % of 3 µM dafachronic acid response;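 active = activation above the mean over all tested compounds plus 3 SD, cut at about 0.9% in these data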;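 note: 0% = DMSO-only wells and 100% = 3 µM delta7-dafachronic acid wells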
DAX1 inh-2: NR0B1 (DAX1) inhibition. HEK293 Gal4-DAX1 luciferase reporter, luminescence. inhibition, % at 6.75 µM. actives 0.99% (n = 340,000);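 active = inhibition above the mean over all tested compounds plus 3 SD, cut at about 4.2% in these data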;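 note: 0% = DAX1-transfected cells with DMSO and 100% = empty-vector control cells with DMSO; inhibition shows as a rise in luminescence from relieved DAX1 repression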
Target sequence (P51843 207-470 limits assumed): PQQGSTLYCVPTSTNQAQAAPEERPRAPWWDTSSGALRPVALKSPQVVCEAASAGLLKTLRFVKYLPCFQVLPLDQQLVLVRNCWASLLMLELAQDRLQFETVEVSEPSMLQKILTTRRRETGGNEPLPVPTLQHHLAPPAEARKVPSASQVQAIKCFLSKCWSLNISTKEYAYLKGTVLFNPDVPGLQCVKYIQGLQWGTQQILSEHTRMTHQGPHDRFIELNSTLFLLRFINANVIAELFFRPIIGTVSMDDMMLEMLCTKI
* marks the source's active call; other numbers are inactive results; . = no result given.

SMILES | DAX1 inh-1 | hgDAF12 agonist | AHR act | hcDAF12 agonist | ssDAF-12 act | DAX1 inh-2
Cc1cccn2cc(CSc3ccccc3N)nc12 | 4.0* | 12.0* | 15.9 | 3.2 | -0.4 | 1.1
Cc1cc2c(cc3c(=O)n(CC(=O)NCCCN4CC(C)CC(C)C4)ncn32)s1 (configuration not stated) | 0.2 | -1.5 | 4.0 | 0.3 | -0.8 | -0.1
COc1ccc(/C=N/Nc2ccc(C(=O)O)cc2)cc1Br | 4.0* | 3.8 | -1.4 | 3.9 | -0.6 | -2.2
COc1cc(C(=O)Oc2c(OC)cc(C(=S)N3CCOCC3)cc2OC)cc(OC)c1OC | 0.0 | -3.0 | -1.9 | -1.2 | -1.6 | 5.0*
O=C(Nc1ccc(Cl)cc1)C1=Cc2cc(Cl)ccc2OC1 | 0.3 | -0.6 | 45.3 | -1.0 | -0.9 | -1.0
Cc1nc(NC(=O)c2cccc(Cl)c2)sc1C(=O)N1CCCCC1 | 1.6 | 11.3* | 10.1 | -0.1 | -1.1 | -0.2
C/C(=N\NC(=O)c1cccs1)c1ccc2ccccc2c1 | 1.6 | 11.2* | 7.0 | 2.8 | -0.6 | 3.8
ON(CCc1ccncc1)Cc1ccccc1 | 1.0 | -1.2 | . | 2.3 | -0.9 | 0.3
O=C(O)c1cc(/C=C/c2ccc(N3CCOCC3)c([N+](=O)[O-])c2)nc2ccccc12 | 0.3 | -2.3 | 0.9 | 0.5 | -0.7 | 0.2
Cc1ccc(C(=O)Oc2cc(-c3ccccc3)no2)cc1 | -0.6 | 0.3 | 2.4 | 0.5 | -0.6 | 1.6
Cc1ccsc1C(=O)Nc1nccs1 | 0.4 | 4.5 | 5.9 | 0.3 | 0.3 | 1.0
O=[N+]([O-])c1ccc(Cl)c(/C=N/N2CCN(c3ccccc3)CC2)c1 | 0.1 | -0.2 | 58.2* | 3.0 | 0.3 | 1.3
O=[N+]([O-])c1ccc(N/N=C/c2cccs2)nc1 | 0.5 | 11.1* | -0.8 | 3.0 | -0.7 | 6.0*
COCCNC(=O)/C(C#N)=C/c1ccc(C(=O)O)cc1 | -0.5 | -0.8 | -2.9 | -1.2 | -1.1 | 5.0*
Cc1ccccc1OCC(=O)N1CCCc2ccccc21 | 0.4 | 0.0 | -3.6 | -0.7 | -1.8 | -0.5
COc1ccc(NC(=O)CC2C(=O)Nc3ccccc3N2CC(=O)N2CCCC2)cc1 (configuration not stated) | 0.2 | -1.5 | 73.5* | 2.0 | -0.1 | -0.5
COc1ccc(/C=C/C(=O)NC(=S)NNC(=O)Cc2cccs2)cc1 | 0.3 | 6.0 | 6.0 | 1.5 | -0.4 | 0.1
CC(=O)Nc1ccc2c(c1)C(=O)N(c1cccc(C)c1)C2=O | -0.2 | -3.6 | -0.9 | 1.6 | -1.1 | 2.3
O=C(CSc1nnc(NC(=O)c2ccccc2F)s1)Nc1ccccc1F | 3.4 | 12.6* | 4.5 | 1.7 | -1.6 | 2.5
COc1ccc2oc(-c3ccccc3)c(C(=O)O)c2c1 | 0.0 | -2.2 | 0.7 | 1.0 | -1.4 | -0.5
CC(=O)c1cccc(CN2CCC(n3nccc3NC(=O)c3ccc4c(c3)OCO4)CC2)c1 | -0.3 | -0.2 | 1.9 | -0.6 | -0.6 | -0.1
CC(Oc1ccccc1)C(=O)N=Nc1c(O)[nH]c2ccc([N+](=O)[O-])cc12 (configuration not stated) | -0.5 | 0.1 | 63.4* | 0.3 | -1.3 | 1.1
Cc1[nH]n2c(=O)c3c(nc2c1-c1ccc(F)cc1)CCCC3 | 0.3 | 4.4 | 6.0 | 0.9 | -0.9 | .
C/C(=N/NC(=O)CNC(=O)c1cccnc1)c1ccc(Cl)c(Cl)c1 | -0.4 | 3.1 | 9.2 | -3.1 | -0.8 | 1.0
Cc1ccc(C(=O)NC(Cc2c[nH]c3ccccc23)C(=O)O)o1 (configuration not stated) | 1.1 | 0.2 | 33.5 | 6.1* | -0.3 | 0.7
Cc1ccc(N/C=C/c2onc(C)c2[N+](=O)[O-])cc1 | 2.4 | 10.0 | 15.1 | 4.2 | -1.0 | 5.6*
Cc1nc(N)nc(N)c1-c1ccc(Cl)c(Cl)c1 | -4.7 | -11.5 | . | -0.5 | 0.1 | -4.2
